# According to PubChem BioAssay (EPA / NIEHS):
# Records with an inconclusive call do not appear. Active and inactive are the calls of the source. Rule for the calls: active = hit-call score of the fitted dose curve at least 0.9, where 1 is the maximum; inconclusive = response in the unintended direction; inactive = score below 0.9.
# Target: Androgen receptor (Homo sapiens) (UniProt P10275)
# Assay: ATG_AR_TRANS: Attagene TRANS-FACTORIAL HepG2 Assay for human Androgen Receptor (AR) (AID 2282973)
# Conditions: HepG2 Attagene TRANS-FACTORIAL AR reporter transcription
# Method in brief: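 Chimeric nuclear receptor–Gal4 activity was assessed in human HepG2 hepatocytes after 24 h chemical dosing. Induced reporter mRNA was detected via labelled RT-PCR fragments on capillary electrophoresis, and gain of signal was analysed against DMSO.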
# Sequence of Androgen receptor (Homo sapiens) (P10275 whole entry, looked up): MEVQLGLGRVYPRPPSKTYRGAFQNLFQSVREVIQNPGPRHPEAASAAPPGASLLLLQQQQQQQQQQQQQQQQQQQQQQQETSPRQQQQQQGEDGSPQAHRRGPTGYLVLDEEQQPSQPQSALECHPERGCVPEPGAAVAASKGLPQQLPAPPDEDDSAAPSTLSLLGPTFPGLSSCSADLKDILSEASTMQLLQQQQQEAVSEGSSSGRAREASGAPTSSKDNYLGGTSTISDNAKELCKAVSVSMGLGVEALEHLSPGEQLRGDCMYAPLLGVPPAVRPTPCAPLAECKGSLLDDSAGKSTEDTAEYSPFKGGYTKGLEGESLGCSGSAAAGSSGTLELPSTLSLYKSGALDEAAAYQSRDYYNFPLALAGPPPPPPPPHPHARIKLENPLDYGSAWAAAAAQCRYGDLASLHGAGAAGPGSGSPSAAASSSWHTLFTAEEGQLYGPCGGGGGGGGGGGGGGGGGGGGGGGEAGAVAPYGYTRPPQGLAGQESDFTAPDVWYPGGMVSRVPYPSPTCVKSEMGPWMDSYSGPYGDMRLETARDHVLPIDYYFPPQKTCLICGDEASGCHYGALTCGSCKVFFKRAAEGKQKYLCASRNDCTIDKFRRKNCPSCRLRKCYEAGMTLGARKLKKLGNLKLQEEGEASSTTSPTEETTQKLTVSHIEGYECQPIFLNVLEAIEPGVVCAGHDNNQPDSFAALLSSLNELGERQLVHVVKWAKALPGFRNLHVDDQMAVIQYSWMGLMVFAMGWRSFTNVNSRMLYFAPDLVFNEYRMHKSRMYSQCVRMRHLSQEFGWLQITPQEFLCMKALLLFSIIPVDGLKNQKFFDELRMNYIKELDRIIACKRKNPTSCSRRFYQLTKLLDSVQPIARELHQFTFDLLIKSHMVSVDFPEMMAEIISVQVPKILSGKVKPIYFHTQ
row,SMILES,outcome
1,Cc1cc(C(=C2C=CC(=Nc3ccc(S(=O)(=O)O)cc3)C=C2)c2ccc(Nc3ccc(S(=O)(=O)O)cc3)cc2)cc(S(=O)(=O)O)c1N,inactive
2,O=S(=O)(O)c1cc(S(=O)(=O)O)c2ccc3c(S(=O)(=O)O)cc(S(=O)(=O)O)c4ccc1c2c43,inactive
3,ON(Cc1ccccc1)Cc1ccccc1,inactive
4,c1ccc(Sc2ccccc2)cc1,inactive
5,CC(=O)c1ccc(S(=O)(=O)NC(=O)NC2CCCCC2)cc1,inactive
6,C=CC(C)(CCC=C(C)C)OC(=O)C=Cc1ccccc1 (centres undefined),inactive
7,COc1ccc(C(C)=O)cc1,inactive
8,CC1=Nc2ccc3ccccc3c2C1(C)C,inactive
9,COc1ccc(C)cc1N,inactive
10,COC(C)(C)CC(C)=O,inactive
11,CC(=O)CC(=O)Nc1ccc(C)cc1C,inactive
12,O=C(NCc1ncc(C(F)(F)F)cc1Cl)c1c(Cl)cccc1Cl,inactive
13,O=c1cc(-c2ccccc2)oc2cc(O)cc(O)c12,inactive
14,CC1CCC(C(C)C)C(O)C1 (centres undefined),inactive
15,CC(C)CC(=O)CC(C)CC(C)C (centres undefined),inactive
16,CCCc1ccc(OC)cc1,inactive
17,COCCOCCC[Si](C)(O[Si](C)(C)C)O[Si](C)(C)C,inactive
18,CCCCCCOc1ccc(O)cc1,inactive
19,CCCCCCCC(OC)OC,inactive
20,CC(=O)O[C@@H]1C[C@@H]2CC[C@@]1(C)C2(C)C,inactive

row,SMILES,outcome
1,OCCCS,inactive
2,CCCC/C=C/C=C\C=O,inactive
3,C=COCCCC,inactive
4,c1ccc2cc(Nc3ccc(Nc4ccc5ccccc5c4)cc3)ccc2c1,inactive
5,O=C(C=Cc1ccccc1)OCC=Cc1ccccc1,inactive
6,FC(F)(F)C(F)(F)C(F)(F)Br,inactive
7,CSc1ccc(O)cc1C,inactive
8,N#Cc1ccc(C(c2ccc(C#N)cc2)n2cncn2)cc1,inactive
9,NC(C(F)(F)F)C(F)(F)F,inactive
10,CCCCC[Si](OCC)(OCC)OCC,inactive
11,COc1cc(C=O)ccc1O,inactive
12,Clc1sc(Cl)c(Cl)c1Cl,inactive
13,CCN(CC)c1ccc(C(=C2C=CC(=[N+](CC)CC)C=C2)c2ccc(S(=O)(=O)O)cc2S(=O)(=O)[O-])cc1,inactive
14,CCCCC(CC)COC(=O)/C=C\C(=O)OCC(CC)CCCC (centres undefined),inactive
15,COCCOCCOCCOCCOC,inactive
16,CO[Si](CCC1CCC2OC2C1)(OC)OC (centres undefined),inactive
17,NCCNc1cccc2ccccc12,inactive
18,CCc1cccc(C)c1N,inactive
19,Clc1cccnc1,inactive
